Measurements from PubChem BioAssay AID602340 (Broad Institute, 2012).
Where “and” joins values, the source holds several entries; their conditions need not be identical. Equal entries are not always repeated. About 2,600 (0.79%) of roughly 330,000 compounds were called active.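 How the source made its calls: active means mean ATP rescue above about 67%, or every replicate alone reaching that limit (limit read from the data, passing the limit was not always enough); inconclusive means no clear call, values can overlap the other calls; inactive means mean under the limit and some replicate under it.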 Many of the other results were omitted from the sample, so actives are more common in it than they were. Where a structure was tested more than once in an assay, its records may differ in their call.

Assay: suppressors of statin myotoxicity in C2C12 myotubes, primary screen, cell-based, single point, plate reader (AID 602340);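 further: myotubes were challenged with 10 µM simvastatin during compound exposure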
Conditions: C2C12 myotubes + simvastatin, ATP luminescence, 48 h; at 7.49 µM; stronger effect = higher value; scaled: DMSO 0, geranylgeraniol control 100

SMILES	rescue of ATP level
CO[C@@H]1CN(C)C(=O)c2cc(NC(=O)NC3CCCCC3)ccc2OC[C@H](C)N(CC2CCOCC2)C[C@H]1C	-0.27% (inactive)
C[C@H]1CN([C@@H](C)CO)C(=O)Cc2cc(NS(=O)(=O)c3ccc(F)cc3)ccc2O[C@H]1CN(C)Cc1ccc(C(F)(F)F)cc1	15.6% (inactive)
O=C(Nc1ccccc1F)N[C@@H]1CC[C@H](CCNC(=O)C2CC2)O[C@@H]1CO	3.31% (inactive)
CC(C)CC#Cc1cnc2c(c1)C(=O)N([C@H](C)CO)C[C@H](C)[C@H](CN(C)CC1CCOCC1)O2	17.7% (inactive)
Cc1cc(NCc2ccco2)n2c(nc3ccccc32)c1C#N	-35.7% (inactive)
O=C(C1CCCN(S(=O)(=O)c2ccccc2)C1)N1CCN(c2ccc(F)cc2)CC1 (configuration not stated)	-8.18% (inactive)
C[C@H]1CN([C@@H](C)CO)C(=O)Cc2cc(NC(=O)Cn3cnnn3)ccc2O[C@H]1CN(C)Cc1ccc(C(=O)O)cc1	-21.6% (inactive)
CC=Cc1ccc2n(c1=O)C[C@@H]1[C@@H](CO)[C@H](C(=O)NCC(F)(F)F)N(CCc3ccccc3)[C@H]21 (mixture of isomers)	-10.8% (inactive)
Cc1nn(C)c(Oc2ccccc2)c1CCNS(=O)(=O)c1ccc(F)cc1	8.55% (inactive)
C[C@H]1CN([C@@H](C)CO)C(=O)c2cccc(NC(=O)Nc3ccc(C(F)(F)F)cc3)c2O[C@H]1CN(C)CC1CCCCC1	88.7% (active)
COC(=O)Nc1sc2nc(C)cc(C)c2c1-n1cccc1	-7.59% (inactive)
CCS(=O)(=O)Nc1ccc2c(c1)C(=O)N(C)[C@@H]1CC[C@@H](CC(=O)N3CCCCC3)O[C@H]1CO2	-21.4% (inactive)
C[C@H]1CN([C@@H](C)CO)S(=O)(=O)c2ccc(C#CC3CCCC3)cc2O[C@@H]1CN(C)C(=O)c1cccc(F)c1	-41% (inactive)
CCCC#Cc1ccc2c(c1)O[C@@H](CN(C)CC1CC1)[C@@H](C)CN([C@H](C)CO)S2(=O)=O	33.5% (inactive)
CCCS(=O)(=O)N1CCCC(C(=O)N2CCN(c3ccccc3)CC2)C1 (configuration not stated)	103% (active)
O=C(C[C@@H]1C=C[C@H](NC(=O)c2ccc3c(c2)OCO3)[C@H](CO)O1)NCc1ccc(Oc2ccccc2)cc1	8.65% (inactive)

SMILES	rescue of ATP level
CCN(CC)Cc1cc(C(C)=O)ccc1O	16.6% (inactive)
COc1ccc(NC(=O)N(C)C[C@H]2Oc3ccc(N(C)C)cc3C(=O)N([C@H](C)CO)C[C@H]2C)cc1	34.1% (inactive)
CCCC(O)C#Cc1cnc2c(c1)C(=O)N([C@H](C)CO)C[C@H](C)[C@H](CN(C)Cc1ccc(F)cc1)O2 (some centres not stated)	-2.92% (inactive)
C[C@H]1CCCCO[C@H](CN(C)C(=O)Nc2ccccc2)[C@@H](C)CN([C@@H](C)CO)C(=O)c2cc(NC(=O)Nc3ccc4c(c3)OCO4)ccc2O1	-0.0505% (inactive)
C[C@@H]1CN([C@@H](C)CO)C(=O)c2cccc(NS(=O)(=O)c3ccc(F)cc3)c2O[C@H]1CN(C)C(=O)NC1CCCCC1	88.2% (active) and -10.4% (inactive)
Clc1ccccc1SCc1nc2ccccc2[nH]1	91.4% (active)
Cc1ccc2nc(SCC(=O)NC3CCCC3)[nH]c2c1	-36.1% (inactive)
CCOC(=O)Nc1ccc(NC(=O)OCC)cc1	-0.0995% (inactive)
CCOC(=O)c1c(NC(=O)CSc2cn(CC)c3ccccc23)sc2c1CCC2	15.7% (inactive)
COC(=O)c1sc(N2CCN(Cc3ccccc3)CC2)nc1N	8.62% (inactive)
COc1ccc(OC)c(CNC(=O)C2CCCN(c3nc4ccccc4o3)C2)c1 (configuration not stated)	102% (active)
COc1ccc(NC(=O)N(C)C[C@H]2Oc3c(NC(=O)Nc4cccc5ccccc45)cccc3C(=O)N([C@H](C)CO)C[C@@H]2C)cc1	75.6% (active)
Cc1c(C(=O)N2CCN(c3ccc(F)cc3)CC2)oc2c1C(=O)CCC2	87.3% (active)
Cc1ccc(S(=O)(=O)N/N=C\c2cc3c(cc2[N+](=O)[O-])OCO3)cc1	2.88% (inactive)
CO[C@@H]1CN(C)C(=O)c2cc(NC(=O)NC(C)C)ccc2OC[C@@H](C)N(CC2CC2)C[C@@H]1C	3.47% (inactive)
C[C@@H]1CCCCO[C@@H](CN(C)S(C)(=O)=O)[C@H](C)CN([C@@H](C)CO)C(=O)c2cc(NS(=O)(=O)c3ccc(F)cc3)ccc2O1	132% (active)
